Several values for one entry are separate records, joined by “and”; a condition that tells them apart may be missing. Identical values can stand only once. Inconclusive results are not listed. The source holds several records for some structures; these can differ, active in one and inactive in another. Activity calls are given as the source filed them. Unless noted, calls come from the whole dose curve; as a rule, active = well fitted inhibition curve with a large enough effect; inconclusive = small, poorly fitted or top-dose-only effect; inactive = no such curve, though single readings can be large or run the other way.
Potency is the fitted concentration of half-maximal effect.

The nature of the first assay: S16 Schwann cell PMP22 intronic element firefly luciferase assay (AID 624032).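 For activity change, negative = inhibition: plate controls were DMSO for no effect and PTC124 positive control mean for full effect.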 Note: nearly all actives have a fitted effect of over 30% in size. The note with it: S16 rat Schwann cells, PMP22 element FLuc, 24 h; series mostly up to 57.5 µM; activity change, negative = inhibition: at the top concentration. The essentials:
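Rat S16 Schwann cells stably carrying a PMP22 intronic element-driven Fluc reporter were seeded overnight, then exposed to compounds for 24 h at 37 °C. Luminescence was normalized to PTC124 (positive control) and DMSO (0% activity).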
As for `Cc1cc2nc3c(=O)[nH]c(=O)nc-3n(C[C@H](O)[C@H](O)[C@H](O)COP(=O)(O)OP(=O)(O)OC[C@H]3O[C@@H](n4cnc5c(N)ncnc54)[C@H](O)[C@@H]3O)c2cc1C`, the “activity change, negative = inhibition” value is 3.53% (inactive).
As to `C=CCN1CCCC1CNC(=O)c1cc(S(N)(=O)=O)cc(OC)c1OC` (stereo unspecified), the “activity change, negative = inhibition” value was -38.1% (inactive).
As to `O=C1c2ccccc2C(=O)c2c1ccc(O)c2O`, the “activity change, negative = inhibition” value is -0.719% (inactive).
For the molecule `CCSc1ccc2c(c1)N(CCCN1CCN(C)CC1)c1ccccc1S2`, the “activity change, negative = inhibition” value was 2% [at 25.7 µM] (inactive).
On to `NC(=S)N=Nc1ccc(NN=C(N)N)cc1`, for which the “activity change, negative = inhibition” value was 4.88% (inactive).
Consider `CC1CCCCN1CCCOC(=O)c1ccccc1` (stereo unspecified), for which the “activity change, negative = inhibition” value was 21.3% (inactive).
`CCCCCCCCCCCCCCCCCC(=O)OCC(C)O` (stereo unspecified): the “activity change, negative = inhibition” value was 19.1% (inactive).
Take `NCCN`: the “activity change, negative = inhibition” value is -2.69% (inactive).
Consider `S=C1SCN(Cc2ccccc2)CN1Cc1ccccc1`, for which the Potency is 14.4 µM (active).
For the molecule `C[C@]12CC[C@@H]3c4ccc(OC(=O)c5ccccc5)cc4CC[C@H]3[C@@H]1CC[C@@H]2O`, the Potency is 3.61 µM (active).
As to `CCOC(=O)C1=C(COCCN)NC(C)=C(C(=O)OC)C1c1ccccc1Cl` (stereo unspecified), the “activity change, negative = inhibition” value was -10.2% (inactive).
`CC(C)=CCC/C(C)=C/C=C/C(C)=C/C=C/C(C)=C/C=C/C=C(C)/C=C/C=C(C)/C=C/C=C(\C)CCC=C(C)C`: the “activity change, negative = inhibition” value was -21.4% (inactive).
With `CCN(CC)CCC(=O)N1c2ccccc2Sc2ccc(C(F)(F)F)cc21`, the Potency was 14.4 µM (active).
On to `CN(C)CCC=C1c2ccccc2C(C)(C)c2ccccc21`, for which the “activity change, negative = inhibition” value is -23.9% (inactive).
As to `C(=C\c1ccncc1)/c1ccccc1`, the “activity change, negative = inhibition” value was 78.8% (inactive).
With `NCC(O)CC(=O)O` (stereo unspecified), the “activity change, negative = inhibition” value is 3.36% (inactive).
For `O=P(O)(O)OP(=O)(O)O`, the Potency was 1.81 µM (active).
As for `Cc1ccccn1`, the “activity change, negative = inhibition” value was 4.21% (inactive).
Turning to `COc1ccc(/C=C/C(=O)OCCC(C)C)cc1`, the “activity change, negative = inhibition” value was 140% (inactive).
As to `O=C(OC1C[C@@H]2CC3C[C@H](C1)N2CC3=O)c1c[nH]c2ccccc12` (stereo partly specified), the “activity change, negative = inhibition” value was -26.6% (inactive).
For the molecule `Cc1ncc(C[n+]2csc(CCOP(=O)(O)OP(=O)(O)O)c2C)c(N)n1`, the “activity change, negative = inhibition” value was -23.8% (inactive).
Regarding `CCCCCCCCCCCCCCCCOCCOCCOCCOCCOCCOCCOCCOCCOCCOCCOCCOCCOCCOCCOCCOCCOCCOCCOCCOCCO`, the Potency is 22.8 µM (active).
As to `C[C@]12CCC(=O)C[C@@H]1CC[C@@H]1[C@@H]2CC[C@]2(C)C=CC[C@@H]12`, the “activity change, negative = inhibition” value was -35.4% (inactive).
As for `CC(C)(CO)[C@@H](O)C(=O)NCCC(=O)NCCSSCCNC(=O)CCNC(=O)[C@H](O)C(C)(C)CO`, the “activity change, negative = inhibition” value is -11.7% (inactive).
On the same count and under the same terms, next, `O=[N+]([O-])c1c(Cl)cccc1-c1c[nH]cc1Cl`: -8.86% (inactive).

A further assay can be described thus: S16 Schwann cell PMP22 intronic element beta-lactamase assay (AID 624044; calls by dose curve; note: nearly all actives have a fitted effect of over 15% in size;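 for ratio activity, negative = inhibition: 0% = DMSO and -100% = potassium clavulanate positive control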). The following applies: S16 rat Schwann cells, PMP22 element beta-lactamase FRET, 24 h; ratio activity, negative = inhibition: at 38.3 µM (top of the series) unless noted. An outline of the steps:
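Rat S16 Schwann cells with beta-Lac driven by a PMP22 intronic element, compound-treated 24 h at 37 °C. LiveBLAzer FRET B/G read: 460 nm normalized to potassium clavulanate vs DMSO; 535 nm FRET as viability; concentration-effect curves classified.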
With `Cc1ncc(C[n+]2csc(CCOP(=O)(O)O)c2C)c(N)n1`, the ratio activity, negative = inhibition was -8.96% (inactive).
On the same count and under the same terms, next, `Cc1cc2nc3c(=O)[nH]c(=O)nc-3n(C[C@H](O)[C@H](O)[C@H](O)COP(=O)(O)OP(=O)(O)OC[C@H]3O[C@@H](n4cnc5c(N)ncnc54)[C@H](O)[C@@H]3O)c2cc1C`: -42.7% (inactive); `C=CCN1CCCC1CNC(=O)c1cc(S(N)(=O)=O)cc(OC)c1OC` (stereo unspecified): 1.62% (inactive); `CN(C)CCOc1ccc(/C(=C(/CCCl)c2ccccc2)c2ccccc2)cc1`: -1.5% (inactive).
In the case of `CCCOC(=O)c1ccccc1O`, the ratio activity, negative = inhibition is 5.82% (inactive).
For the molecule `CCSc1ccc2c(c1)N(CCCN1CCN(C)CC1)c1ccccc1S2`, the ratio activity, negative = inhibition is 0.419% [at 17.1 µM] (inactive).
Still for that read-out and setting: next, `NC(=S)N=Nc1ccc(NN=C(N)N)cc1`: -3.68% (inactive); `CCCCCCCCCCCCCCCCCC(=O)OCC(C)O` (stereo unspecified): -0.254% (inactive).
Regarding `CC(C)(C)CC(C)(C)c1ccc(OCCO)cc1`, the ratio activity, negative = inhibition was -12.4% (inactive).
Consider `CCOC(=O)C1=C(COCCN)NC(C)=C(C(=O)OC)C1c1ccccc1Cl` (stereo unspecified), for which the ratio activity, negative = inhibition was -3.48% (inactive).
For the molecule `CCN(CC)CCC(=O)N1c2ccccc2Sc2ccc(C(F)(F)F)cc21`, the ratio activity, negative = inhibition was -1.58% (inactive).
In the case of `COc1cc(C)c(/C=C/C(C)=C/C=C/C(C)=C/C(=O)O)c(C)c1C`, the ratio activity, negative = inhibition was -28.2% (inactive).
As for `CN(C)CCC=C1c2ccccc2C(C)(C)c2ccccc21`, the ratio activity, negative = inhibition was -0.444% (inactive).
`C(=C\c1ccncc1)/c1ccccc1`: the ratio activity, negative = inhibition is -6.31% (inactive).
With `NCC(O)CC(=O)O` (stereo unspecified), the ratio activity, negative = inhibition was 4.25% (inactive).
With `Cc1ccccn1`, the ratio activity, negative = inhibition is -0.827% (inactive).
For `O=C(OC1C[C@@H]2CC3C[C@H](C1)N2CC3=O)c1c[nH]c2ccccc12` (stereo partly specified), the ratio activity, negative = inhibition is -0.0634% (inactive).
The same measure, in the same setting: next, `Cc1ncc(C[n+]2csc(CCOP(=O)(O)OP(=O)(O)O)c2C)c(N)n1`: -0.395% (inactive).
As for `O=[n+]1ccn([O-])c2ccccc21`, the ratio activity, negative = inhibition is 6.86% (inactive).
Turning to `CCCCCCCCCCCCCCCCOCCOCCOCCOCCOCCOCCOCCOCCOCCOCCOCCOCCOCCOCCOCCOCCOCCOCCOCCOCCO`, the Potency is 19.9 µM (active).
For the molecule `CCOC(=O)c1cc(-c2ccccc2)nc2ccc(C)cc12`, the ratio activity, negative = inhibition is 4.28% (inactive).
Take `C=C(C)C1CC=C(C)CC1` (stereo unspecified): the ratio activity, negative = inhibition is -0.885% (inactive).
Regarding `O=[N+]([O-])c1c(Cl)cccc1-c1c[nH]cc1Cl`, the ratio activity, negative = inhibition is -0.605% (inactive).

The nature of another assay: qHTS assay for small molecule agonists of the antioxidant response element (ARE) signaling pathway (AID 651741; active = well fitted activation curve with a large enough effect in the signal ratio; the % refers to the signal ratio; for activation: % of control where 0% means no effect). The note with it: HepG2 ARE-bla reporter, beta-lactamase FRET ratio, 16 h; series mostly up to 96 µM; activation: at the top concentration. An outline of the steps: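 ARE-bla HepG2 cells (beta-lactamase reporter under ARE control) were plated at 2,000 cells/well, preincubated 5 h at 37 C/5% CO2, then treated with DMSO-dissolved compounds for 16 h at 37 C; LiveBLAzer B/G FRET substrate added, fluorescence read after 2 h at room temperature.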
A general note: qHTS replaces the single test concentration by a dilution series.
As to `CC(C)(C)CC(C)(C)c1ccc(OCCO)cc1`, the Potency is 37.6 µM (active).
For the molecule `CC(C)[C@@H]1CC[C@@H](C)C[C@H]1O`, the “activation” value is 8.44% (inactive).
`C=C(C)C1CC=C(C)CC1` (stereo unspecified): the Potency result is “inactive and 1.12 mM (active)”.

The values above are taken from PubChem BioAssay (NCATS).
